GCN5L2 inh – blocks human GCN5L2 histone acetyltransferase; GCN5L2 HAT assay, ThioGlo1 CoA-SH fluorescence; Potency, µM (series often up to 58.9 µM), for inactives: top-dose activity change, negative = inhibition, hits mostly inhibitors; hit rate 0.21% among 390,000; AID 504327; further: on the % scale 0 is the no-effect control and ±100 the full control effect
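qHTS, 1536-well. 20nM enzyme, pH 7.5 HEPES/EDTA/Tween-20 buffer; 15 min compound preinc., RT. Start: 75uM H3(1-25), 70uM AcCoA, 50uM ThioGlo1. Read Ex340/Em540 at t=0 (autofluorescence flag) and t=20 min.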
GLP1R cytotox – cytotoxicity counter-screen for GLP-1 receptor inverse agonists; HEK293 cAMP-luciferase reporter cells, luminescence, 24 h; Potency, µM (highest dose often 38.3 µM), inactives show at the highest dose activity change, negative = inhibition, most hits filed as inhibitors; hit rate 0.13% among 410,000; AID 624418;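 further: loss of luciferase light is scored as toxicity; on the % scale 0 is the no-effect control and ±100 the full control effect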
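Step one: seed cells (200 cells/uL, DMEM with 10% Nu serum, 1% pen-strep). Step two: 12-hour incubation at 37 deg C. Step three: pin 23 nL compound, incubate 24 hr. Step four: add luciferase reagent, read luminescence 12 min later.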
GLP-1R agonist – activates the human GLP-1 receptor; P43220; HEK293 GLP-1R CRE-luciferase, luminescence, 4-6 h; cells express a hypersensitive GLP-1R form; Potency, µM (doses to about 45.6 µM), for the others: at the highest dose activation, hits mostly activators; hit rate 0.007% among 380,000; AID 624172; further: % of control where 0% means no effect
Target sequence (P43220 whole entry, looked up): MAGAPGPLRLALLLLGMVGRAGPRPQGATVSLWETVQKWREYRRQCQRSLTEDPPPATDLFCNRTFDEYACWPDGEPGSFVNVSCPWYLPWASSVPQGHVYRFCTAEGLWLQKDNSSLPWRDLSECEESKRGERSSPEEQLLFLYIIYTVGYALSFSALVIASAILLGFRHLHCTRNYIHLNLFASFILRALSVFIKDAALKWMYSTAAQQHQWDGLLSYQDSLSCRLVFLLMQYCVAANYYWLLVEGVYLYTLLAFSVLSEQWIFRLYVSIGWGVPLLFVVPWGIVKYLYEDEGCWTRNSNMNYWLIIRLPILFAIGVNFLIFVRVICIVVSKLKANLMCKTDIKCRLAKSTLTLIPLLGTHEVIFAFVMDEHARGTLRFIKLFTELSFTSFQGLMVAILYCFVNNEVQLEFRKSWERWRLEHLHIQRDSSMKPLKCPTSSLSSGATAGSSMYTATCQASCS
PTHR1 agonist – PTHR1 (human) receptor agonism; AID 743266; HEK293 GP2 PTHR1 cells, GloSensor cAMP luminescence, 1 h; Potency, µM (titrated, usually from 115 µM), for the others: at the highest dose activation, actives largely listed as activators; hit rate 0.075% among 410,000; Q03431; further: nearly all actives have a fitted effect of over 55% in size
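HEK-293-derived GP2 cells expressing PTHR1 and a GloSensor cAMP reporter, 3,000/well, plated overnight, given luciferin plus IBMX (each 0.5 mM as added) for 1 h at 37 °C, then compound for 1 h at 37 °C. Luminescence was read after 15 min at room temperature.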
GLP-1R inv ag – inverse agonists of human GLP-1 receptor | HEK293 GLP-1R CRE-luciferase, luminescence, 24 h; GLP-1R form is constitutively active | AID 624417 | P43220 | Potency, µM (series often up to 38.3 µM), inactives show at the highest dose activity change, negative = inhibition, most hits filed as inhibitors | hit rate 1.6% among 410,000; further: on the % scale 0 is the no-effect control and ±100 the full control effect; nearly all actives have a fitted effect of over 55% in size
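Stable HEK293 clone (constitutively active GLP-1R + cAMP-response luciferase); 200 cells/uL plated, 12 h pre-culture, compound 24 hr, 37 deg C/5% CO2; detection reagent 12 min RT; luminescence.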
RGS4 inhibitor – blocks human RGS4-accelerated GTP hydrolysis; P49798; Transcreener GDP fluorescence polarization, RGS4-accelerated GTP hydrolysis; Potency, µM (series often up to 114 µM), without a hit: top-dose activity change, negative = inhibition, most hits filed as inhibitors; hit rate 0.039% among 390,000; further: on the % scale 0 is the no-effect control and ±100 the full control effect; nearly all actives have a fitted effect of over 75% in size
Target sequence (P49798 whole entry, looked up): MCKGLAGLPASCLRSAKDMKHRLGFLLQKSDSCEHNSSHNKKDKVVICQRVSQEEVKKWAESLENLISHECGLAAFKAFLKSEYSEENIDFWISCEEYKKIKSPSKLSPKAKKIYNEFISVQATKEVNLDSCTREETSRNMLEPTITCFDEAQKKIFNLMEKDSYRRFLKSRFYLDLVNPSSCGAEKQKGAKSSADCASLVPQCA
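MLSMR compounds (23 nl, pin-transferred) preincubated 10 min at room temperature with a 500nM (2x) first reagent, then RGS4 at 900nM (2x) plus Transcreener GDP mix added; fluorescence polarization (620/688 nm) read before and after 90 min at 30 °C.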
The depositor's hits bear a star; ! = a repeat was not active; [ ] = another dose, or the depositor's remark. Rows were chosen to be rich in hits. Some 1.8% of all compounds tested hit in one or more screens of this group. The call rests on the fitted dose curve; in most records, active means well fitted curve in the direction sought with a large enough effect; inconclusive means small, poorly fitted or top-dose-only effect, or another doubt; inactive means no such curve, though single readings can be large; an effect the other way counts as inactive or inconclusive. Potency means the concentration at half of the fitted maximal effect.

Screening COc1ccccc1CN1CCN(C(=O)c2cccc3ccccc23)CC1 returned GLP1R cytotox 3.7%, GLP-1R agonist -6.7%, PTHR1 agonist -19.2%, GLP-1R inv ag 11.2µM* and RGS4 inhibitor 1.5%.
For CC(C)CNC(=S)NC(=O)c1ccc([N+](=O)[O-])cc1 the results were GCN5L2 inh -0.9%, GLP1R cytotox inconclusive, GLP-1R agonist -6.0%, PTHR1 agonist inactive, GLP-1R inv ag 10µM* and RGS4 inhibitor -30.7%.
For CN(C)c1ccc(CNC(=O)CCNS(=O)(=O)c2cc(Br)cnc2N)cc1 the results were GCN5L2 inh -3.8%, GLP1R cytotox -5.0%, GLP-1R agonist -4.5%, PTHR1 agonist inactive, GLP-1R inv ag 4.47µM* and RGS4 inhibitor -25.5%[56.9 µM].
FC(F)(F)c1ccncc1-c1nnnn1-c1ccc(Cl)cc1 was read as GCN5L2 inh -13.8%, GLP1R cytotox 7.2%, GLP-1R agonist -1.0%, PTHR1 agonist inactive, GLP-1R inv ag -14.2% and RGS4 inhibitor -20.1%.
`COc1cccc(NC(=O)CN(C)C(=O)Cc2cccc3ccccc23)c1` gave GCN5L2 inh 3.5%, GLP1R cytotox -14.9%, GLP-1R agonist -6.1%, PTHR1 agonist -21.8%, GLP-1R inv ag inconclusive and RGS4 inhibitor 10.2%.
For Cc1cccc(CCNC(=O)CCNS(=O)(=O)c2cc(Br)cnc2N)c1 the results were GCN5L2 inh -8.3%, GLP1R cytotox -2.0%, GLP-1R agonist 5.0%, PTHR1 agonist -40.1%, GLP-1R inv ag inconclusive and RGS4 inhibitor -11.1%[56.9 µM].
For CC(C)(C)NCC(O)CON=C1c2ccccc2-c2ccccc21 (stereo not given) the results were GCN5L2 inh -5.6%, GLP1R cytotox inconclusive, GLP-1R agonist 1.6%, PTHR1 agonist inactive, GLP-1R inv ag 3.98µM* and RGS4 inhibitor -1.5%.
C[N+](C)(C)CCN1CCc2ccccc21 was read as GLP1R cytotox 1.7%, GLP-1R agonist -4.7%, PTHR1 agonist -4.8% and GLP-1R inv ag 11.1%.
CCc1ccc(NC(=O)CSc2nc3ccccc3nc2N2CCCC2)cc1 was read as GCN5L2 inh -14.4%, GLP1R cytotox -4.7%, GLP-1R agonist 1.1%, PTHR1 agonist -0.5%, GLP-1R inv ag inconclusive and RGS4 inhibitor -23.3%.
Screening N#C/C(=C\Nc1ccc(Cl)cc1)S(=O)(=O)c1ccccn1 returned GCN5L2 inh -5.1%, GLP1R cytotox -1.9%, GLP-1R agonist -0.4%, PTHR1 agonist -11.2%, GLP-1R inv ag 4.1% and RGS4 inhibitor 10.4%.
`O=C(Nc1ccccc1)Nc1cc(OCC(F)(F)F)cc(OCC(F)(F)F)c1` gave GCN5L2 inh -7.1%, GLP1R cytotox 5.62µM*, GLP-1R agonist -0.1%, PTHR1 agonist -36.6%, GLP-1R inv ag 2.82µM* and RGS4 inhibitor -22.6%.
CC(C)(C)OC(=O)N(Cc1ccccc1)Cc1ccccc1OCc1cccc(NC(=O)C2CC2)c1 was read as GLP1R cytotox -2.0%, GLP-1R agonist 3.1%, PTHR1 agonist -22.2%, GLP-1R inv ag 10µM* and RGS4 inhibitor -13.3%.
COc1ccc(-n2cc(-c3ccccc3)c3c(N4CCOCC4)ncnc32)cc1 was read as GCN5L2 inh -5.0%, GLP1R cytotox -15.3%, GLP-1R agonist 8.0%, PTHR1 agonist -19.0%, GLP-1R inv ag 3.55µM* and RGS4 inhibitor -14.9%.
Screening O=[N+]([O-])c1ccc(O)c(C=Nc2cccc3ccccc23)c1 returned GCN5L2 inh -15.8%, GLP1R cytotox -15.8%, GLP-1R agonist -6.7%, PTHR1 agonist inactive, GLP-1R inv ag 15.7% and RGS4 inhibitor -21.4%.
Screening CN(c1cccc(NC(=O)CN(c2ccc(C34CC5CC(CC(C5)C3)C4)cc2)S(C)(=O)=O)c1)S(C)(=O)=O returned GCN5L2 inh 11.3%, GLP1R cytotox 10µM*, GLP-1R agonist 4.9%, PTHR1 agonist -3.7%, GLP-1R inv ag 3.16µM* and RGS4 inhibitor 14.5%.
For COc1ccc2[nH]c3c(c2c1)CCN(C(=O)c1cccc(Cl)c1)C3c1ccc(F)cc1 (stereo not given) the results were GCN5L2 inh -2.9%, GLP1R cytotox 1.6%, GLP-1R agonist -0.2%, PTHR1 agonist -3.0%, GLP-1R inv ag 4.47µM* and RGS4 inhibitor 6.9%.
For CCCN1CCN(C(=S)Nc2ccc3nc(N4CCN(CC)CC4)cc(C)c3c2)CC1 the results were GCN5L2 inh -5.3%, GLP1R cytotox 3.16µM*, GLP-1R agonist 9.8%, PTHR1 agonist inactive, GLP-1R inv ag 3.98µM* and RGS4 inhibitor -49.4%.
Screening Cc1cc(C(=O)NNS(=O)(=O)c2ccc(C(C)(C)C)cc2)nn1C(C)(C)C returned GCN5L2 inh -2.3%, GLP1R cytotox -28.9%, GLP-1R agonist 21.8%, PTHR1 agonist inconclusive, GLP-1R inv ag inconclusive and RGS4 inhibitor 4.5%.
Cc1ccc(NC(=S)Nc2cc(-c3ccccc3)[nH]n2)cc1Cl was read as GCN5L2 inh -8.3%, GLP1R cytotox inconclusive, GLP-1R agonist 7.8%, PTHR1 agonist -18.6%, GLP-1R inv ag -26.1% and RGS4 inhibitor inconclusive.
Screening CS(=O)(=O)N1CCN(c2ccccc2NC(=O)c2ccc(Br)o2)CC1 returned GCN5L2 inh 31.6µM*, GLP1R cytotox -11.1%, GLP-1R agonist 5.6%, PTHR1 agonist 28.5%[57.5 µM], GLP-1R inv ag -28.4% and RGS4 inhibitor -13.5%.
For Cc1ccc(Cl)cc1NC(=O)CSCc1cnn(-c2ccccc2)c1-n1cccc1 the results were GCN5L2 inh -10.8%, GLP1R cytotox -11.5%, PTHR1 agonist inactive, GLP-1R inv ag 10µM* and RGS4 inhibitor -6.6%.
For COc1cccc(NC(=O)N2CCC(n3c(C)nc4cccnc43)CC2)c1 the results were GCN5L2 inh -4.2%, GLP1R cytotox -2.6%, PTHR1 agonist -13.7%, GLP-1R inv ag 5.4% and RGS4 inhibitor 8.4%.
Screening Cc1ccc(NC(=S)N(CCC(C)C)C(C)c2ccncc2)c(Cl)c1 (stereo not given) returned GCN5L2 inh -13.4%, GLP1R cytotox -7.7%, GLP-1R agonist 13.0%, PTHR1 agonist inactive, GLP-1R inv ag 10µM* and RGS4 inhibitor 0.1%.
`O=C1NN(c2cccc(Br)c2)C(=O)/C1=C\c1ccc(O)cc1` gave GCN5L2 inh 9.4%, GLP1R cytotox inconclusive, GLP-1R agonist -1.8%, PTHR1 agonist -28.9%, GLP-1R inv ag 10µM* and RGS4 inhibitor inconclusive.
Screening CCSc1nnc(NC(=O)CCc2ccc(OC)cc2)s1 returned GCN5L2 inh -2.1%, GLP1R cytotox 64.0%, GLP-1R agonist -5.0%, PTHR1 agonist inactive, GLP-1R inv ag 6.1% and RGS4 inhibitor 26.8%.

Screens deposited in PubChem BioAssay by National Center for Advancing Translational Sciences (NCATS).
